From PubChem
CHO-K1 Ca antag: counter-screen for M1 antagonists: effect in parental CHO-K1 cells. ATP-induced calcium, Fluo-8 fluorescence. inhibition, % at 3 µM. 360,000 compounds, 0.6% hits;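 active = inhibition above a per-plate cutoff, the plate's mean sample inhibition plus 3 SD, cut at about 24% in these data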;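 note: 0% = DMSO plus EC80 ATP and 100% = DMSO alone without ATP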
CHRM1 antagonist: antagonists of human M1 muscarinic receptor; inhibition, % at 3 µM; 360,000 compounds, 1.3% hits; CHO-K1 hM1, Fluo-8 calcium fluorescence, ACh EC80 antagonist; AID 588852;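 active = percent inhibition above its own plate's cutoff, namely the mean of that plate's compound wells plus 3 SD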;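 note: peak over basal fluorescence ratio during 140 s after agonist addition; 0% = ACh EC80 plus DMSO and 100% = DMSO alone without agonist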
Target sequence (P11229 whole entry, looked up): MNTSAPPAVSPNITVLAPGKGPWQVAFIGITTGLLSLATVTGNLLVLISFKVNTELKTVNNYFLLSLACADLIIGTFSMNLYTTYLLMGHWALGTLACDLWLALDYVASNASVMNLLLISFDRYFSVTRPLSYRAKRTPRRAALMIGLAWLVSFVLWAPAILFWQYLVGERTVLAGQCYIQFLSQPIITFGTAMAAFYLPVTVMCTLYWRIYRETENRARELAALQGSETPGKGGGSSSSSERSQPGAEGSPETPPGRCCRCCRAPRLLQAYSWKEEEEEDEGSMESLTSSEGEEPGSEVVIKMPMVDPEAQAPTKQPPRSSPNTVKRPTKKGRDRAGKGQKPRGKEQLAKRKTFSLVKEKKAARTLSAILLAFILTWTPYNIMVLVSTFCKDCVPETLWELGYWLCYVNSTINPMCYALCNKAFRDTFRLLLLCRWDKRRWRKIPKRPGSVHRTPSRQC
CHO-K1 Ca ag: M1 agonist counterscreen hit in parental CHO-K1 cells | activation, % at 3 µM | 360,000 compounds, 0.48% hits | Fluo-8 calcium fluorescence; scaled to maximal ATP response, vehicle zero; in the data active = activation above about 15%;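 note: untransfected CHO-K1 host cells lacking M1 receptor as counterscreen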
CHRM1 PAM: potentiates human M1 receptor response to acetylcholine. CHO-K1 hM1, Fluo-8 calcium fluorescence, ACh EC20; 0% = ACh EC20, 100% = maximal ACh. activation, % at 3 µM. 360,000 compounds, 0.088% hits. AID 588819; in the data active = activation above about 19%, passing the limit was not always enough
M1 ag: human M1 muscarinic receptor agonism. activation, % at 3 µM. 360,000 compounds, 0.33% hits. CHO-K1 hM1, Fluo-8 calcium fluorescence, agonist mode; 0% DMSO, 100% acetylcholine EC100;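 active = activation above the run's mean compound activation plus 3 SD, cut at about 16% in these data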;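 note: peak over basal fluorescence ratio within a 140 s kinetic read after compound addition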
M1 PAM parental: M1 PAM counterscreen hit in parental CHO-K1 cells. ATP EC20, Fluo-8 calcium fluorescence; 0% at ATP EC20, 100% at ATP max. activation, % at 3 µM. 360,000 compounds, 0.02% hits. AID 602247;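 active = activation above the run cutoff, the mean activation of all test compounds plus 3 SD, cut at about 40% in these data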;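 note: peak over basal fluorescence ratio in a 140 s read after ATP addition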
* hit, by the source's call. In the library only some 2.4% were active in any assay of this set; here they are far more common.

SMILES | CHO-K1 Ca antag | CHRM1 antagonist | CHO-K1 Ca ag | CHRM1 PAM | M1 ag | M1 PAM parental
O=C(Cc1ccc(NS(=O)(=O)c2cccc(C(F)(F)F)c2)cc1)NCCN1CCOCC1 | -3.6 | -1.8 | 1.2 | 5.8 | -4.7 | 7.1
CCCCn1c(N)c(N(CC)C(=O)CCNC(=O)NC23CC4CC(CC(C4)C2)C3)c(=O)[nH]c1=O | -16.3 | -10.2 | 0.3 | 9.8 | -2.9 | 8.9
Cc1sc2nc(CN3CCOCC3)nc(N3CCOCC3)c2c1C | 1.3 | -12.4 | 0.0 | 8.4 | -4.2 | 14.3
COc1ccc(S(=O)(=O)N(CC(=O)NCC2CCCO2)c2ccc(F)cc2)cc1OC (stereo not drawn) | 25.8* | 15.8 | 0.8 | 0.2 | -1.1 | -6.4
CC1CCCN(S(=O)(=O)c2ccc(NC(=O)Cc3ccc(S(=O)(=O)N4CCOCC4)s3)cc2)C1 (stereo not drawn) | 24.5* | 3.3 | -0.4 | 2.7 | -0.1 | -32.3
CCOC(=O)C1CCN(c2ncnc3c2[nH]c2cccc(OC)c23)CC1 | -5.8 | 4.0 | 2.0 | -5.2 | -3.1 | 6.1
Clc1cccc(-c2ccc(CNCc3ccccn3)o2)c1 | -13.4 | -5.3 | 3.9 | 5.7 | -7.1 | 25.0
O=C(NCc1cc(C(F)(F)F)ccc1Cl)c1cccc2c1C(=O)c1ccc(N3CCC(N4CCCCC4)CC3)cc1S2(=O)=O | 9.6 | 31.7* | 8.9 | -27.7 | -2.3 | 7.4
CCc1nn(CC(=O)NCCCN2CCN(CC)CC2)c(=O)c2cc3occc3n12 | -11.5 | -19.4 | 1.6 | 24.0* | -2.5 | 2.7
Cc1ccc(NC(=O)C(C)N2CCc3ccccc3C2)cc1 (stereo not drawn) | -8.8 | 6.4 | -0.5 | -3.6 | -8.9 | 5.5
COc1ccc(/C=N/OCC(=O)NCc2cccs2)c(OC)c1 | -2.9 | 2.7 | -0.3 | 35.9* | -8.3 | 1.4
CCOC(=O)C1C(=O)C=C(/C=C/c2ccc(N(C)C)cc2)CC1c1ccccc1 (stereo not drawn) | 13.8 | 21.2 | 22.1* | -6.6 | 18.3* | 6.1
CCOC(=O)C1CCCN(CC(=O)c2ccc(F)cc2)C1 (stereo not drawn) | 1.1 | 57.0* | 6.1 | -20.5 | 65.2* | -1.2
O=C(NCc1ccccc1)N1CCN(CCO)CC1 | 3.4 | -10.0 | 0.2 | 3.5 | -2.8 | 6.2
COCCOC(=O)c1[nH]c2c(c1C)C(=O)CC(c1ccc(N(C)C)cc1)C2 (stereo not drawn) | 6.2 | -4.3 | 16.5* | -5.5 | 4.9 | 5.5
C/C(=N/NC(=O)CNC(=O)c1ccc2c(c1)OCO2)c1ccc2c(c1)CCCC2 | 25.3* | 4.4 | -1.3 | 7.6 | -2.6 | -17.0
Cc1c(C(=O)NCc2ccccc2)oc2ccc(S(=O)(=O)N3CCC4(CC3)OCCO4)cc12 | 7.3 | 8.8 | 4.6 | 0.3 | -1.5 | 8.0
NC(=O)c1ccsc1NC(=O)COC(=O)Cc1c[nH]c2ccccc12 | 19.7 | 20.2 | 13.3 | -12.6 | 7.2 | -18.5
COc1cccc(/C=C/C(=O)OCC(=O)c2c(N)n(C)c(=O)n(C)c2=O)c1 | -11.5 | 5.5 | 4.4 | 5.8 | 2.4 | -16.9
COc1cc(C(=O)NC(=S)Nc2ccc3ccccc3c2)cc(OC)c1OC | -2.3 | 11.4 | -0.1 | -6.2 | -3.2 | -9.9
CN1CCN(c2ccc(NC(=S)NC(=O)c3cccc4ccccc34)cc2)CC1 | -11.9 | 45.2* | 3.6 | -22.2 | -3.0 | 6.8
COc1cccc(-c2nc(-c3ccc4c(c3)-c3ccccc3S4(=O)=O)c(-c3ccccc3)[nH]2)c1OC | 27.3* | 5.3 | -0.7 | 1.8 | 1.6 | -8.7
COc1ccc(-c2cc(C)no2)cc1S(=O)(=O)NCC1CCN(Cc2cc(C)ccc2C)CC1 | -16.8 | 51.1* | 2.7 | -24.7 | -4.5 | 5.6
Cc1cc(NC(=O)Cn2nc(C(=O)O)c3ccccc3c2=O)c([N+](=O)[O-])cc1C | -2.3 | -2.1 | 0.6 | 0.3 | -0.8 | -13.8
CC1Cc2cc(-c3csc(NC(=O)Cc4cccs4)n3)ccc2N1S(C)(=O)=O (stereo not drawn) | 8.8 | 26.3* | 11.0 | -12.1 | 0.7 | 9.1
SMILES | CHO-K1 Ca antag | CHRM1 antagonist | CHO-K1 Ca ag | CHRM1 PAM | M1 ag | M1 PAM parental
CC(NC(=O)Nc1ccc([N+](=O)[O-])cc1)C(c1cccs1)N1CCCC1 (stereo not drawn) | 12.2 | 6.9 | 25.1* | -4.4 | 15.6 | 2.0
Cc1ccc(-n2ncc3c(=O)n(CC(=O)N4CCN(C(=O)c5ccco5)CC4)cnc32)cc1 | -9.6 | -6.8 | -0.3 | 2.8 | -6.3 | 1.0
CCCC(C)C(=O)Nc1ccc(S(=O)(=O)N2CCCC2)cc1 (stereo not drawn) | -9.6 | -6.9 | 1.5 | 4.9 | -6.5 | 17.9
C=CCNC(=S)Nc1cccc2ccccc12 | -21.5 | -7.3 | 0.3 | 6.2 | -6.9 | 22.4
COc1ccc(-c2ccc(C(=O)N3CCN(C)CC3)c3occc23)c(C)c1 | 32.4* | -11.8 | 0.1 | 9.0 | 1.3 | -9.9
Cc1ccc(C(C(=O)NCCc2ccccc2)N(C(=O)c2csnn2)C2CC2)cc1 (stereo not drawn) | -12.3 | -9.0 | 1.5 | 7.7 | -5.6 | 22.5
C/C(=N\Nc1cc(C)nc(NCc2ccccc2)n1)c1ccc([N+](=O)[O-])cc1 | -1.5 | 38.0* | 0.5 | -15.3 | -7.3 | 11.4
Cc1cc(NC(=O)CS(=O)(=O)c2cn(Cc3cccc(Cl)c3)c3ccccc23)no1 | 9.6 | 17.2 | 1.4 | 9.2 | 26.5* | -6.3
Cc1occc1-c1nnc(SCC(=O)Nc2nc(C(C)(C)C)cs2)o1 | 29.5* | 50.8* | 10.8 | -24.0 | -0.6 | -10.2
Cc1c(N2C(=O)/C(=C/C3CC=CCC3)SC2=S)c(=O)n(-c2ccccc2)n1C (stereo not drawn) | -5.9 | 73.4* | 0.9 | -24.0 | -8.8 | -4.0
Cn1c(=O)c(=O)n(C)c2cc(S(=O)(=O)N3CCC(Cc4ccccc4)CC3)ccc21 | -3.4 | -0.4 | 0.9 | 3.4 | -3.7 | 7.3
O=C(NCCc1ccccc1)C(=O)NCC1CCCN1S(=O)(=O)c1cccs1 (stereo not drawn) | 2.1 | 5.7 | 3.8 | -3.5 | -2.6 | 5.5
O=c1ccc(-c2ccc(S(=O)(=O)Nc3cccc([N+](=O)[O-])c3)s2)n[nH]1 | -10.9 | -7.5 | 0.8 | 8.9 | -2.5 | 0.2
CCOC(=O)Nc1ccc2c(c1)N(C(=O)N1CCN(C)CC1)c1ccccc1S2 | -1.1 | 97.3* | 0.5 | -23.1 | -5.1 | 13.2
COC(=O)C1=CN(Cc2ccccc2)C=C(C(=O)OC)C1c1ccc(OC)c(OC)c1 | -5.1 | -28.5 | 0.4 | 9.9 | -5.6 | 19.9
O=C(Nc1ccc(N2CCN(c3ncccc3C(F)(F)F)CC2)nc1)c1cccs1 | 15.8 | 45.5* | 10.6 | -22.3 | 1.3 | -4.5
Cc1cccc(NC(c2ccc(O)cc2)c2ccc3ccc(C)nc3c2O)n1 (stereo not drawn) | 24.9* | -4.6 | 0.2 | 5.3 | -3.3 | -8.2
O=C(NCc1cc(C(F)(F)F)ccc1Cl)c1cccc2c1C(=O)c1ccc(N3CCCCC3)cc1S2(=O)=O | -9.8 | -7.4 | 0.1 | 10.4 | -1.7 | 20.6
CC(=O)N1c2ccc(S(=O)(=O)N3CCC(C(=O)Nc4cccc(C(F)(F)F)c4)CC3)cc2CC1C (stereo not drawn) | 31.9* | 14.4 | 8.5 | -2.3 | 0.9 | -10.5
